The results in this text go back to PubChem BioAssay AID489025 (Southern Research Specialized Biocontainment Screening …, 2010).

Hit rate of the full screen: of about 2,300 compounds, about 790 (34%) were called active. How the calls were made is not given here. This is one part of the list. Entries with a potency or affinity are not part of this list.

The nature of the experiment: THP-1 cell cytotoxicity, dose response, cytotoxicity control for non-replicating M. tuberculosis project (AID 489025). The settings on record: THP-1 cell viability; series mostly up to 40 µM.
As to `Cc1cccc(N2CCN(Cc3ccc([N+](=O)[O-])o3)CC2)c1C`, the call was inactive.
As to `CCCCOC(=O)c1ccc(NC(=O)c2nn(C)cc2Br)cc1`, the outcome was inactive.
`O=C(N/N=C/c1ccc[nH]1)c1ccncc1`: the molecule was called inactive.
Regarding `O=C1NCC(O)=C1C=Nc1ccccc1O`, the call was inactive.
For `Cc1[nH]nc2c1C(c1ccc(-c3ccc(Cl)cc3)o1)C(C#N)=C(N)O2` (stereo unspecified) the value was “inactive”.
The entry for `Cc1ccc(NCCC(=O)c2cccs2)cc1Cl` is “inactive”; for `CC1(C)CC(=O)C=C(Nc2ccccc2N)C1` it is “inactive”.
The entry for `Nc1ccccc1Nc1ccccc1` is “inactive”.
`CSCCOC(=O)COc1ccc(/C=N/NC(=O)c2c(Cl)cnn2C)cc1`: the molecule was classed as inactive.
The entry for `CCOC(=O)CC(NS(=O)(=O)Cc1ccccc1)c1ccc(C)cc1` (stereo unspecified) is “inactive”; for `CCCCC1CCC(C(=O)Nc2ccc(S(=O)(=O)Nc3nccs3)cc2)CC1` (stereo unspecified) it is “inactive”.
For `COC(=O)COc1ccc(S(=O)(=O)N2CCCCCC2)cc1` the value was “inactive”; for `CC1(C)Oc2ccc(NC(=O)C3COc4ccccc4O3)cc2O1` (stereo unspecified), “inactive”; for `CCc1nnc(NC(=O)c2cc3ccccc3oc2=O)s1`, “inactive”.
For `CC(C)(C)NC(=O)c1ccc(NC(=O)c2ccccc2-c2ccccc2C(=O)O)cc1`, the call was inactive.
In the case of `COC(=O)COc1ccc2c(=O)c(-c3ccccc3OC)coc2c1`, the result was inactive.
The entry for `O=C(COC(=O)c1cc2ccccc2oc1=O)Nc1ccc(F)cc1F` is “inactive”; for `O=C(CCSc1ccc(Cl)cc1)NC1CCCC1` it is “inactive”; for `CCc1ccc(NC(=O)COc2ccc3c(c2)OCO3)cc1` it is “inactive”.
For `COc1ccc(C(=O)COC(=O)CCC(=O)c2cccs2)cc1` the value was “inactive”; for `Cc1nc(C(=O)Nc2ccccc2)sc1C(=O)Nc1ccccc1`, “inactive”.
The entry for `CC1=CC2=NC(=O)/C(=C\c3ccc(OC(=O)c4ccco4)cc3)C(=N)N2O1` is “inactive”.
Take `CCOC(=O)c1ccc(COC(=O)c2cc3ccccc3oc2=O)o1`: the result was inactive.
For `Cc1cccc(OCC(=O)NNC(=O)c2cc3ccccc3oc2=O)c1` the value was “inactive”.
Regarding `COc1cccc(OCC(=O)NNC(=O)C(=O)Nc2cccc(C)c2)c1`, the call was inactive.
For `O=c1oc(-c2ccccc2[N+](=O)[O-])nc2ccccc12`, the call was inactive.
For `CCOc1ccc(C(=O)Nc2ccc(N3CCN(C)CC3)cc2)cc1Br` the value was “inactive”; for `O=C(NC1=NCCS1)c1ccc(-c2ccc(Cl)cc2)o1`, “inactive”; for `O=C(NNC(=O)c1ccccc1F)c1ccc(-c2ccc(Cl)cc2)o1`, “inactive”.
Take `NC(=O)c1ccc(-c2ccc(Br)cc2)o1`: the molecule was called inactive.
For `CC(=O)N1CCN(c2cc3c(cc2F)c(=O)c(C(=O)O)cn3C2CC2)CC1`, the outcome was inactive.
Turning to `CCCCn1c(O)c(/C=C2/C=CC=N2)c(=O)[nH]c1=O`, the result was inactive.
As to `COC(=O)C(O)(c1ccc(NC(=S)NC(=O)c2ccccc2)cc1)C(F)(F)F` (stereo unspecified), the call was inactive.
In the case of `CCOC(=O)CCSc1n[nH]c(=S)s1`, the molecule was called inactive.
On to `COC(=O)CN(C#N)c1nc(N(C)C)nc(N(C)C)n1`, for which the result was inactive.
Consider `Cc1ccc2nc3c(c(N)c2c1)CCN3c1ccccc1`, for which the call was inactive.
For `O=C(c1cc([N+](=O)[O-])cc([N+](=O)[O-])c1)N(Cc1nnc(-c2ccccc2Cl)o1)C1CC1` the value was “inactive”; for `O=C(COc1ccc2ccccc2c1)N/N=C/c1ccccn1`, “inactive”.
For `CCn1cc(/C=N\NC(=O)c2ccc(F)cc2)cn1`, the call was inactive.
In the case of `COc1ccc(C(=O)Nc2ccccc2C(=O)N/N=C/c2ccco2)cc1`, the molecule was classed as inactive.
For `O=C(COc1ccccc1)Nc1ccc(F)cc1` the value was “inactive”.
In the case of `COc1ccc(C2=NC(=O)/C(=C\c3cc(OC)c(OC)c(OC)c3)O2)cc1`, the result was inactive.
For `CSc1nnc(Cc2ccc3c(c2)OCO3)o1` the value was “inactive”.
In the case of `Oc1ccccc1-c1nnc(COc2ccccc2)o1`, the result was inactive.
Turning to `Cc1ccc(-c2nnc(-c3ccccc3)o2)cc1`, the molecule was classed as inactive.
On to `Cc1cc(C)cc(NC(=O)CCc2ccc(C)o2)c1`, for which the call was inactive.
The entry for `Cn1c(=O)c(Oc2ccc(F)cc2)c(O)c2ccccc21` is “inactive”.
Consider `Nc1nnc(SCCCC(=O)c2ccc(Br)cc2)s1`, for which the outcome was inactive.
The entry for `CC(C)(C)c1cc(CN2CCC(O)CC2)cc(C(C)(C)C)c1O` is “inactive”.
The entry for `Cc1cc(C(=O)NNc2cc(Cl)ccc2Cl)no1` is “inactive”; for `Cc1ccc(SCCC(=O)OCC(=O)NCC2CCCCC2)cc1` it is “inactive”; for `Cc1ccccc1OCCC(=O)OCC(=O)NNC(=O)c1cccs1` it is “inactive”.
The entry for `Cc1ccc(NC(=O)C2CC2c2ccccc2)cc1` (stereo unspecified) is “inactive”; for `O=C(NNc1ccc([N+](=O)[O-])cc1)C1CC1c1ccccc1` (stereo unspecified) it is “inactive”; for `O=C(N/N=C/c1cccc2nccnc12)c1ccncc1` it is “inactive”.
Consider `COc1cc(/C=N/NC(=O)c2ccncc2)ccc1OC(=O)c1cccc(F)c1`, for which the outcome was inactive.
For `O=C(COC(=O)c1ccc(Br)o1)NC1CCCCC1` the value was “inactive”.
As for `Cc1ccc(CSCCNC(=O)c2cccc([N+](=O)[O-])c2)cc1`, the molecule was called inactive.
As to `O=C(N/N=C/C=C/c1cccc([N+](=O)[O-])c1)c1ccncc1`, the molecule was called inactive.
`O=C(N/N=C/c1ccccn1)c1cccc([N+](=O)[O-])c1`: the molecule was classed as inactive.
With `CC(/C=C/c1cccc([N+](=O)[O-])c1)=N\NC(=O)c1ccncc1`, the call was inactive.
For the molecule `COc1cccc(OCCNC(=O)c2cc([N+](=O)[O-])cc([N+](=O)[O-])c2)c1`, the molecule was called inactive.
The entry for `FC(F)(F)c1ccc(-c2nnc(-c3cccnc3)o2)cc1` is “inactive”; for `CC1CCCN(CCSc2ccc(Cl)cc2)C1` (stereo unspecified) it is “inactive”.
For `CCC(C)(C)c1ccc(OCC(=O)Nc2ccncc2)cc1` the value was “inactive”; for `COc1ccc(-n2c3c(cc(C(=O)NNc4ccccc4)c2=O)C(=O)CC(C)(C)C3)cc1`, “inactive”; for `Cc1cccc(NC(=O)COC(=O)CCc2c[nH]c3ccccc23)c1`, “inactive”.
As for `Cc1ccc(C(C)C)c(OCC(=O)OCc2c(C)noc2C)c1`, the molecule was called inactive.
For `CCOC(=O)COc1ccc(C(=O)Nc2cccc(Cl)c2C)cc1` the value was “inactive”; for `c1ccc(-c2nnc(SCc3nnc(-c4cccs4)o3)o2)cc1`, “inactive”.
The entry for `CCOC(=O)Cc1nc2cc(Cl)ccc2o1` is “inactive”.
Take `O=C1c2ccccc2CC1Sc1nnc(-c2ccncc2)o1` (stereo unspecified): the molecule was called inactive.
For the molecule `CCCCCCOc1ccc(N2C(=O)CC(N3CCN(C(=O)c4ccco4)CC3)C2=O)cc1` (stereo unspecified), the call was inactive.
As to `O=C(Nc1cccc([N+](=O)[O-])c1)C1COc2ccccc2O1` (stereo unspecified), the molecule was called inactive.
As for `CC(/C=C/c1ccc2c(c1)OCO2)=N/NC(=O)C1COc2ccccc2O1` (stereo unspecified), the outcome was inactive.
On to `O=C(Nc1cccc(Cl)c1)C1COc2ccccc2O1` (stereo unspecified), for which the molecule was called inactive.
The entry for `CC(C)(C)c1ccc2c(c1)OC(C(=O)N/N=C\c1ccccn1)CO2` (stereo unspecified) is “inactive”; for `CC(C)NC(=O)C1COc2ccccc2O1` (stereo unspecified) it is “inactive”.
The entry for `O=C(Nc1ccc([N+](=O)[O-])cc1)C1COc2ccccc2O1` (stereo unspecified) is “inactive”; for `COc1ccc(NC(=O)C2COc3ccccc3O2)cc1` (stereo unspecified) it is “inactive”.
Take `Cc1ccccc1NC(=O)C1COc2ccccc2O1` (stereo unspecified): the call was inactive.
For `CN1CCC(O)(c2ccccc2)C(C(=O)c2ccccc2)C1` (stereo unspecified) the value was “inactive”; for `COc1cccc(NC(=O)COC(=O)Cc2ccc(Br)cc2)c1`, “inactive”.
On to `COc1ccc(OCCC(=O)OCC(=O)Nc2ccc(Br)cc2)cc1`, for which the call was inactive.
As for `Cn1ccsc1=NC(=O)c1ccccc1F`, the outcome was inactive.
The entry for `Cc1ccccc1C(=O)NNc1ccc([N+](=O)[O-])cc1` is “inactive”; for `CC(C)(C)Sc1ccc2nc3c(n2c1)CCCC3` it is “inactive”; for `COc1ccc(N=Cc2nc(-c3ccccc3)oc2OC(C)=O)cc1` it is “inactive”.
For `CCCOc1ccc(N2C(=O)CC(N3CCCC(C(=O)N4CCCC4)C3)C2=O)cc1` (stereo unspecified), the outcome was inactive.
For `Cc1ccc(C2=NN(C)c3nc4ccccc4n3C2)cc1` the value was “inactive”; for `COc1cccc(C(=O)OCC(=O)c2ccc(Br)s2)c1OC`, “inactive”.
Regarding `O=C(COC(=O)c1ccccc1)NC12CC3CC(CC(C3)C1)C2`, the result was inactive.
The entry for `C=CCN1C(=O)C2(NNc3ccccc3O2)c2ccccc21` (stereo unspecified) is “inactive”; for `O=C(NCCC1=CCCCC1)c1coc(=O)c(Br)c1` it is “inactive”.
The entry for `COc1ccc(C2=Nc3ccccc3OC2)cc1` is “inactive”; for `Cc1ccc(N2C(=O)CC(Sc3nccc(C)n3)C2=O)cc1` (stereo unspecified) it is “inactive”; for `COC(=O)c1ccc(Cn2cc(C(F)(F)F)cc([N+](=O)[O-])c2=O)cc1` it is “inactive”.
For `COc1ccc(C(=O)OCn2nnc3ccccc3c2=O)cc1[N+](=O)[O-]`, the molecule was called inactive.
The entry for `Cc1cccc(C)c1NC(=O)COC(=O)CCc1c[nH]c2ccccc12` is “inactive”; for `C=C[C@]1(C)C=C2CCC3[C@](C)(CCC[C@@]3(C)C(=O)O)C2CC1` (stereo partly specified) it is “inactive”.
With `Oc1c(Br)cc(Br)cc1/C=N/c1nccs1`, the outcome was inactive.
For `Cc1nnc(C)n1/N=C/c1cc(Br)cc(Br)c1O` the value was “inactive”; for `Cc1ccc(-c2nnc(SCC#CCOC(=O)c3ccco3)o2)cc1`, “inactive”; for `CCOC(=O)COc1ccc2c(c1)c(C(=O)OCC)c(C)n2CC`, “inactive”.
Regarding `O=C(Nc1ccccc1N1CCCC1)c1cccc(F)c1`, the molecule was called inactive.
The entry for `COc1ccc(OCC(=O)NNC(=O)c2ccccn2)cc1` is “inactive”.
The entry for `O=C(Nc1ncccc1O)c1ccc(Oc2ccccc2)cc1` is “inactive”; for `O=C(COc1ccc(Cl)cc1)NNC(=O)c1ccccn1` it is “inactive”; for `COC(=O)c1ccc(OCC(=O)c2cccc(OC)c2)cc1` it is “inactive”.
As to `COc1cccc(NC(=O)c2ccc(C(=O)c3ccccc3)o2)c1`, the molecule was called inactive.
Turning to `O=C(N/N=C/c1ccc[nH]1)c1cccnc1`, the molecule was called inactive.
For `CCc1ccc(NC(=O)C(=O)NNC(=O)COc2cccc(OC)c2)cc1`, the call was inactive.
Consider `Brc1ccc(CSc2nnc(-c3ccco3)o2)cc1`, for which the outcome was inactive.
The entry for `COc1ccc([C@@]2(O)c3c(ccc(CC=C(C)C)c3O)NC(=O)[C@@H]2OC)cc1` is “inactive”; for `CCCOC(=O)NC1CCS(=O)(=O)C1` (stereo unspecified) it is “inactive”; for `Cc1ccc(Sc2ccc(C=C3C(=O)N(C)C(=O)N(C)C3=O)o2)cc1` it is “inactive”.
Consider `CCc1ccc(N2C(=O)CC(N3CCC(C(=O)OC)CC3)C2=O)cc1` (stereo unspecified), for which the result was inactive.
As for `CCOC(=O)c1c(C)n(C)c2ccc(OC(C)C(=O)OC)cc12` (stereo unspecified), the outcome was inactive.
As to `COc1ccc(CN2CCC(C(=O)Nc3ccc(Oc4cccnc4)cc3)CC2)c(C)c1C`, the outcome was inactive.
For the molecule `O=C(COc1c(Br)cc(Br)c2cccnc12)N1CCCCC1`, the outcome was inactive.
The entry for `O=C(CCN1CCOCC1)c1ccc(Cl)cc1` is “inactive”; for `COc1cc(NC(=O)N2CCOCC2)cc(OC)c1` it is “inactive”.
For the molecule `CCOC(=O)C1(CCc2ccccc2)CCN(Cc2ccccn2)CC1`, the molecule was called inactive.
For `Oc1ccc(F)c2cccnc12` the value was “inactive”; for `COc1cc(OC)cc(OC(=O)c2ccc3c(=O)n4c(nc3c2)CCC4)c1`, “inactive”.
For `COc1ccc(/C=N/NC(=O)c2ccncc2)cc1CN1CCOCC1` the value was “inactive”.
